The list is a sample of the results.
aSyn 5UTR act: Activators via SNCA 5'UTR binding, MLPCN. 7.1% of 300,000 active. activity score, % (tested at 7.5 µM), hits read low. alpha-synuclein 5'UTR reporter, activators screen; in the data active means activity score below about -60%
The depositor's hits bear a star.

What do the screens show for `C/C(=N\NC(=O)c1c(Br)c(C)nn1C)c1ccc(NC(=O)c2ccoc2C)cc1`?
aSyn 5UTR act: -106*

Results for O=C(Nc1ccccc1)N1CCCC2CCCCC21 (centres undefined) ?
aSyn 5UTR act: -125*

Results for CC(=O)c1sc(NC(=O)c2ccccc2C)nc1C ?
aSyn 5UTR act: -88*

Results for CCc1cccc(NC(=O)COc2ccccc2)c1 ?
aSyn 5UTR act: -92*

How did Cc1nnc(NC(=O)C2COc3ccccc3O2)s1 (centres undefined) do in these assays?
aSyn 5UTR act: -118*

What do the screens show for `Fc1ccc(/C=C/c2nnc(-c3cccs3)o2)cc1`?
aSyn 5UTR act: -129*

What do the screens show for `Cc1ccc(C(=O)Nc2ccc(NC(=O)c3ccco3)c(C)c2)cc1`?
aSyn 5UTR act: -67*

Results for OCCNCc1ccc(OCc2ccc(Cl)cc2Cl)cc1 ?
aSyn 5UTR act: -84*

Results for Fc1ccc2nc(Nc3nc4c(F)cc(F)cc4s3)sc2c1 ?
aSyn 5UTR act: -211*

What do the screens show for `CC(=O)c1cccc(NC(=O)c2ccc3c(Cl)c4c(nc3c2)CCCC4)c1`?
aSyn 5UTR act: -83*

How did O=C(c1ccc2c3n(nc2c1)-c1ccccc1CO3)N1CCOCC1 do in these assays?
aSyn 5UTR act: -114*

What do the screens show for `O=C1/C(=C/N(C(=O)c2ccco2)c2ccc(Br)cc2)Sc2ccccc21`?
aSyn 5UTR act: -241*

Results for COc1cc(C(=O)N2CCN(c3cc(Cl)ccc3Cl)CC2)cc(OC)c1OC ?
aSyn 5UTR act: 89

Results for O=C(NCCc1ccccc1)Nc1ccc(Cl)cc1 ?
aSyn 5UTR act: -178*

How did Cc1ccc(Cl)c2c(N=Nc3ccccc3)c(O)[nH]c12 do in these assays?
aSyn 5UTR act: -170*

Results for CCc1sc(C(=O)Nc2nc(C)cs2)cc1C ?
aSyn 5UTR act: -82*

How did Cc1nc2c(sc3nc4c(cc32)COC(C)(C)C4)c(=O)n1CC(=O)NCc1ccco1 do in these assays?
aSyn 5UTR act: -69*

Results for O=C(Nc1ccc(N2CCCCC2)cc1)c1cccnc1 ?
aSyn 5UTR act: -149*

Results for CC1CCN(c2ccc(NC(=S)NC(=O)c3ccco3)cc2)CC1 ?
aSyn 5UTR act: -132*

Results for COc1cccc(-c2nnc(Nc3nc4c(F)cccc4s3)o2)c1 ?
aSyn 5UTR act: -145*

How did Cc1nn(-c2ccc(Cl)c(Cl)c2)c(=O)c2ccccc12 do in these assays?
aSyn 5UTR act: -64*

How did Cc1ccccc1NC(=O)Cc1nc(CSc2nnc(-c3ccc4c(c3)OCO4)o2)cs1 do in these assays?
aSyn 5UTR act: -72*

What do the screens show for `COc1cccc(-c2nc3ccc(C(=O)N4CCCC(O)C4)cc3o2)c1` (centres undefined)?
aSyn 5UTR act: -91*

Results for Cc1cccc(OCc2nc(-c3nonc3N)no2)c1C ?
aSyn 5UTR act: -144*

What do the screens show for `Oc1cccc(/C=N\Nc2nncc(-c3ccccc3)n2)c1`?
aSyn 5UTR act: -210*

Results for CCC(Oc1ccccc1)C(=O)Nc1nc2ccccc2[nH]1 (centres undefined) ?
aSyn 5UTR act: -66*

Results for COc1cc(/C=C/c2nnc3c4ccccc4ncn23)cc(OC)c1OC ?
aSyn 5UTR act: -80*

What do the screens show for `CC(C)c1ccc(C2C3CSCC=C3C(C#N)=C(N)C2(C#N)C#N)cc1` (centres undefined)?
aSyn 5UTR act: -84*

What do the screens show for `CCN1CCN(c2ccc(NC(=O)c3ccc4c(c3)OCO4)cc2)CC1`?
aSyn 5UTR act: -123*

What do the screens show for `Cc1ccc(C(=O)Nc2ccc(Nc3ccccc3)cc2)cc1C`?
aSyn 5UTR act: -62*

How did CCC(C)C(=O)Nc1nc2ccc(OC)cc2s1 (centres undefined) do in these assays?
aSyn 5UTR act: -167*

Results for CCCNC(=O)c1noc2c1CCc1ccccc1-2 ?
aSyn 5UTR act: -119*

Results for O=C(Oc1ccccc1)N1CCN(c2ccccc2F)CC1 ?
aSyn 5UTR act: -65*

Results for O=C(Nc1ccc(N2CCCC2)cc1)c1cccc(Cl)c1 ?
aSyn 5UTR act: -137*

What do the screens show for `CN(C)C(=O)N1CCN(c2nc(-c3ccccc3)cs2)CC1`?
aSyn 5UTR act: -192*

Results for COc1cccc(OC)c1C(=O)NNC(=O)c1cccc(COc2ccc3c(c2)CCC3)c1 ?
aSyn 5UTR act: -91*

What do the screens show for `C=CCNC(=S)NNC(=O)COc1ccc2cc(Br)ccc2c1`?
aSyn 5UTR act: -157*

How did O=C(Nc1ccc(F)cc1F)Nc1csc2ccccc12 do in these assays?
aSyn 5UTR act: -67*

How did Cc1cc(C)cc(C(=O)NC(=S)Nc2ccc3c(c2)OCCO3)c1 do in these assays?
aSyn 5UTR act: -219*

Results for O=C(Oc1ccc2ccccc2c1Cl)N1CCCC1 ?
aSyn 5UTR act: -79*

Results for COc1cc(C(=O)Nc2ccc3c(c2)CCN3C(C)=O)cc(OC)c1OC ?
aSyn 5UTR act: 97

How did CCc1ccc2nc(N(CCN(C)C)C(=O)c3ccc4ncsc4c3)sc2c1 do in these assays?
aSyn 5UTR act: -114*

Results for CCOC(=O)Cc1csc(NC(=O)c2sc3nc4c(C)cc(C)cc4cc3c2N)n1 ?
aSyn 5UTR act: -94*

How did CCc1ccc(N=C2N=C(N)c3ccccc32)cc1 do in these assays?
aSyn 5UTR act: -98*

How did CCN(CC)c1ccc(/C=N/Nc2nc(C)cc(=O)[nH]2)c(O)c1 do in these assays?
aSyn 5UTR act: 95

What do the screens show for `COc1cccc(/C=N/Nc2nnc3c(n2)[nH]c2ccccc23)c1OC`?
aSyn 5UTR act: -84*

How did N#Cc1cc2c(N)c(C(=O)Nc3ccccc3)sc2nc1N do in these assays?
aSyn 5UTR act: -124*

How did Cc1cc(NC(=O)C(C)C)n(-c2nc3ccccc3s2)n1 do in these assays?
aSyn 5UTR act: -78*

How did O=C(c1ccccc1)N1CCN(CC#Cc2ccccc2)CC1 do in these assays?
aSyn 5UTR act: -66*

Results for Cc1[nH]n(-c2ccccc2)c(=O)c1C=NCc1ccco1 ?
aSyn 5UTR act: -114*

What do the screens show for `Cc1ccc(C(=O)NCCc2c[nH]c3ccccc23)s1`?
aSyn 5UTR act: -178*

What do the screens show for `COc1cc(/C=N/Nc2ccccc2[N+](=O)[O-])ccc1OC(=O)c1ccccc1F`?
aSyn 5UTR act: -100*

Results for COc1ccc(-c2nc3n(c2C)Cc2ccccc2-3)cc1 ?
aSyn 5UTR act: -129*

What do the screens show for `c1ccc2c3c([nH]c2c1)-c1[nH]ncc1CC3`?
aSyn 5UTR act: -117*

How did C/C(=N\NC(=O)c1cccc(Cl)c1)C1C(=O)c2ccccc2C1=O do in these assays?
aSyn 5UTR act: -120*

How did Cc1ccc(-c2cc(-c3ccc(F)cc3)n[nH]2)c(O)c1 do in these assays?
aSyn 5UTR act: -86*

Results for COc1ccccc1NC(=O)C(C/C=C(\C)Cl)C(C)=O (centres undefined) ?
aSyn 5UTR act: -73*

How did Cc1ccc(N=Cc2cc(C)n(C3CCCC3)c2C)cc1 do in these assays?
aSyn 5UTR act: -155*

What do the screens show for `CCOC(=O)/C(=C\c1ccccc1)NC(=O)c1ccccc1`?
aSyn 5UTR act: -105*

What do the screens show for `Brc1ccc(C2C3=C(Nc4ncnn42)c2ccccc2OC3c2ccncc2)cc1` (centres undefined)?
aSyn 5UTR act: 71

How did CSc1nsc(NC(=O)Cc2ccccc2)n1 do in these assays?
aSyn 5UTR act: -85*

Results for Cc1cc(OCc2cc(C(=O)N(C)CC3CCOCC3)no2)cc(C)c1Cl ?
aSyn 5UTR act: -72*

Results for C#CCSc1ncc(-c2ccccc2)cn1 ?
aSyn 5UTR act: -101*

What do the screens show for `Cc1c(Cl)cccc1NC(=O)c1cccc(OC(F)F)c1`?
aSyn 5UTR act: -76*

How did O=C1/C(=C\c2cccs2)Sc2ccc3ccccc3c21 do in these assays?
aSyn 5UTR act: -165*

Results for Cc1ccc(NC(=O)c2ccc3snnc3c2)cc1 ?
aSyn 5UTR act: -226*

Compound activity as filed in PubChem.
